# Screening results from PubChem BioAssay.
# TSHR agonist – TSH receptor (human) agonism | P16473 | HEK293-CNG-TSHR cells (CNG channel as cAMP sensor), membrane potential dye, cAMP | Potency, µM (top dose mostly 57.1 µM), without a hit: at the top dose activation, hits mostly activators | 73,000 compounds, 0.48% hits | AID 926; active = well fitted activation curve with a large enough effect in the main read-out, with a control signal flat, not every such curve was filed as active; inconclusive = small, poorly fitted or top-dose-only effect, or a change in a side signal; inactive = no such curve, though single readings can be large or run the other way; % of control where 0% means no effect;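 note: the control signal comes from parental cells without the receptor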
#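 cAMP rise detected as CNG-channel membrane depolarization by fluorescent dye (emission 590 nm), 30 min after compound, following 60 min dye loading containing 100 uM RO 20-1724 at room temperature. Cells: TSHR/CNG HEK 293, with parental CNG HEK 293 as control.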
# HEK293 cAMP cs – parental HEK293 cAMP activation (counter-screen); 73,000 compounds, 2.5% hits; Potency, µM (top dose mostly 57.1 µM), for the others: top-dose activation, usual class: activators; parental HEK293 CNG cAMP sensor, membrane potential fluorescence; note: % of control where 0% means no effect; nearly all actives have a fitted effect of over 55% in size
#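 Parental HEK 293 cells stably expressing a modified CNG channel (no TSHR) report cAMP rise as membrane depolarization. Membrane potential dye with 100 uM RO 20-1724 was loaded for 60 min at room temperature, then compound added for 30 min; fluorescence read at 590 nm.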
# PK Bst – pyruvate kinase (B. stearothermophilus) modulation. Potency, µM. 51,000 compounds, 1.2% hits. purified pyruvate kinase, luminescence ATP production; ribose 5-phosphate activator present at AC10; in the data active = potency below about 11 µM; inconclusive = mostly about 12 µM to 25 µM;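 the screen sought inhibitors and activators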;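 note: scaled between full activation by ribose 5 phosphate and full inhibition by luteolin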
# 15-hLO inh – 15-hLO (ALOX15) enzyme inhibition; purified 15hLO-1, xylenol orange hydroperoxide absorbance; Potency, µM (highest dose often 57.1 µM), without a hit: at the highest dose activity change, negative = inhibition, usual class: inhibitors; 74,000 compounds, 1.4% hits; P16050; AID 887; note: % is set by controls: 0 for no effect and ±100 for the full control effect; nearly all actives have a fitted effect of over 55% in size
# Target sequence (P16050 whole entry, looked up): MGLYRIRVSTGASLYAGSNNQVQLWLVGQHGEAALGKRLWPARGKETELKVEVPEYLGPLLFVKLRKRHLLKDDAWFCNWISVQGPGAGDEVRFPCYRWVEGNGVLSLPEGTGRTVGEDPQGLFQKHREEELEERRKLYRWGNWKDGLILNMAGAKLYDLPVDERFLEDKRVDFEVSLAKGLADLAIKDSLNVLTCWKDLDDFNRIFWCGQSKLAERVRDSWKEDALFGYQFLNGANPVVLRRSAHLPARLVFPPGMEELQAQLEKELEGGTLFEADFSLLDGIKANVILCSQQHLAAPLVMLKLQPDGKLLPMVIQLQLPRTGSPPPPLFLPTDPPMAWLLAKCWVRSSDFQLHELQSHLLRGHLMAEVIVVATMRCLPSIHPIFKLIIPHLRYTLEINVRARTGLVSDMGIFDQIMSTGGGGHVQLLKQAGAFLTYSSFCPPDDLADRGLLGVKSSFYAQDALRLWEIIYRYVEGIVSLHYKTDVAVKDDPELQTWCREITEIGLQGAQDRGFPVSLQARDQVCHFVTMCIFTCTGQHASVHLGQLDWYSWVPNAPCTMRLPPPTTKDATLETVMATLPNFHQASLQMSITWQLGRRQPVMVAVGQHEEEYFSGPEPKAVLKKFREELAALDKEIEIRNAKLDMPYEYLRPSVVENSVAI
#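 Readout: Fe(III)-xylenol orange absorbance, 573-to-405 nm ratio as reaction progress. Enzyme 40 nM purified human 15hLO-1, substrate 50 uM arachidonic acid, 6 min RT after 15 min compound preincubation; Hepes pH 7.5 buffer with Triton X-100.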
# Tau fil binding – binders of human tau filaments; Potency, µM (titrated, usually from 57.1 µM), without a hit: top-dose activity change, negative = inhibition; recombinant tau filaments, thioflavin S fluorescence, 15 h; filaments grown with octadecylsulfate alongside compound; 71,000 compounds, 2% hits;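 note: % is set by controls: 0 for no effect and ±100 for the full control effect; actives lower thioflavin S fluorescence by blocking filaments or displacing dye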
#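 Recombinant tau protein (human, 1 uM final) plus 30 uM ODS in HEPES pH 7.4 with NaCl, DTT and thioflavine S. Compound present from the start; fluorescence at 510 nm after 15 h, 37 C.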
# Luciferase inh – blocks Photinus pyralis firefly luciferase activity; AID 411; Potency, µM (titrated, usually from 57.1 µM), for the others: at the top dose activity change, negative = inhibition, most hits filed as inhibitors; purified firefly luciferase, luminescence, 8 min; P08659; 72,000 compounds, 2.2% hits; note: % is set by controls: 0 for no effect and ±100 for the full control effect; nearly all actives have a fitted effect of over 40% in size
#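 Compounds were tested as concentration series (qHTS) against purified P. pyralis luciferase with luciferin and 10 uM ATP in 50 mM imidazole pH 7.2, 50 mM KCl, 7 mM MgCl2, 0.01% Tween 20, 0.05% BSA. Luminescence was read after 8 min at ambient temperature.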
# Starred values were filed as active, the others as inactive; i = inactive; ? = inconclusive; . = not tested or not shown; [ ] = remark or other dose. Most compounds without a hit are left out; they make up all but 7.8% or so of the library. Unless noted, calls come from the whole dose curve; as a rule, active = well fitted curve in the direction sought with a large enough effect; inconclusive = small, poorly fitted or top-dose-only effect, or another doubt; inactive = no such curve, though single readings can be large; an effect the other way counts as inactive or inconclusive. Potency is the fitted concentration of half-maximal effect.
SMILES,TSHR agonist,HEK293 cAMP cs,PK Bst,15-hLO inh,Tau fil binding,Luciferase inh
CCN(CC)C(=O)C(C)N(C#N)c1nc(NC(C)C)nc(NC(C)C)n1 (stereo not drawn),25%,23%,.,-5%,-13%,0%
O=C(NCCCN1CCCC1)C1CCN(C(=O)c2cc3sccc3n2Cc2ccc(F)cc2)CC1,3%,5%,>57,-16%,25%,2%
CCc1ccc(C2=Nn3c(nnc3-c3cccs3)SC2)cc1,?,?,i,-16%,4%,3%
Cc1cccc2cc(CN(CCCO)C(=O)Nc3cccc(Cl)c3)c(=O)[nH]c12,1%,13%,.,20µM*,8%,-16%
N=c1c2c(-c3ccccc3)c(-c3ccccc3)n(Cc3ccco3)c2ncn1Cc1ccco1,?,-42%,.,25µM*,i,-11%
CN(C)Cc1ccccc1-c1nc(N(C)C)c2ccccc2n1,?,10µM*,.,19%,11%,-12%[2.29 µM]
CC(=O)NCCSC(=O)c1ccc(F)cc1,?,3.2µM*,.,-3%,9%,-14%
O=C(Nc1cccnc1)c1cc2c(ccc3ccccc32)o1,3%,0%,.,?,i,4µM*
COc1nc(C)ccc1-c1noc(-c2ccco2)n1,-1%,7%,i,-1%,-2%,7.9µM*
COc1ccc(C2c3c(oc4c(C)cc(C)cc4c3=O)C(=O)N2Cc2cccnc2)cc1OC (stereo not drawn),6%,-1%,>57,2%,5%,2%
CN(C)CCCN1c2ccccc2Sc2cnccc21,-2%[11.4 µM],-1%[11.4 µM],.,24%[11.4 µM],-24%[11.4 µM],2%[11.4 µM]
c1coc(-c2nc3nc4ccccc4nc3n2CC2CCCO2)c1 (stereo not drawn),11%,21%,>57,?,-7%,-4%
CCCCC(=O)Nc1ccc2c(c1)nc1n2CCSC1,-9%,-16%,.,5%,-19%,?
Cn1cnc2cc(NC(=O)c3ccco3)ccc21,4%,0%,.,9%,-4%,-26%
Cn1c(C(=O)Nc2ccc3c(c2)OCCO3)cc2sccc21,13%,0%,3*,-17%,?,3.2µM*
COc1ccccc1N1CCN(c2nc3ccccc3nc2C(C#N)C(=O)OC(C)C)CC1 (stereo not drawn),?,?,>57,-8%,7.9µM*,4%
CCC(=O)N(Cc1cc2cc(OC)ccc2[nH]c1=O)c1ccc(C)cc1C,?,32µM*,>57,?,20%,3%
Cc1ccc(-c2nc3cc(N)ccc3o2)cc1,-5%,-7%,.,0%,-27%,2.5µM*
N=C(N)SCCc1ccccn1,2%[11.4 µM],3%[11.4 µM],.,10%[11.4 µM],1%[11.4 µM],0%[11.4 µM]
CCCCc1c(C)nn(-c2nnc3c4ccccc4n(CC)c3n2)c1C,.,22%,>57,39%,2µM*,-6%
COc1cccc(NC(=O)CCN2CCN(c3ccccc3F)CC2)c1,?,25µM*,.,-15%,.,.
FC(F)C(F)(F)C1=CC(c2cccs2)=NCCN1,3%,5%,>57,-2%,16µM*,-1%
CCSc1nnc(-c2ccc(Cl)cc2Cl)o1,28%[11.4 µM],15%[11.4 µM],.,3.2µM*,2%[11.4 µM],?
c1ccc(-c2cnc(-c3ccc(-c4ncc(-c5ccccc5)o4)cc3)o2)cc1,?,?,.,?,-1%[11.4 µM],1%[11.4 µM]
CCCc1nc2ccccc2c(=O)n1/N=C/c1ccc(O)cc1O,6%,2%,>57,-3%,4%,1%
SMILES,TSHR agonist,HEK293 cAMP cs,PK Bst,15-hLO inh,Tau fil binding,Luciferase inh
O=C1C[C@@H](c2ccc(O)cc2)Oc2cc(O)cc(O)c21,-5%,-12%,.,1%[25.6 µM],?,-1%[11.4 µM]
CC(=O)N1[C@H](Cc2ccccc2)C=C[C@]1(C)C(=O)O,3%,10%,.,-3%,-11%,.
O=C(O)c1cc(-c2ccc3cc4c(cc3c2)OCO4)nc2ccccc12,-2%[11.4 µM],2%[11.4 µM],.,-1%[11.4 µM],-6%[11.4 µM],2.5µM*
CCn1c(CC(=O)Nc2ccccc2)nnc1SCC(=O)Nc1ccccc1C(=O)OC,6%,4%,>57,-3%,9%,-1%
CON(C)C(=O)c1nnc2c(n1)[nH]c1ccccc12,1%[11.4 µM],6%[11.4 µM],.,5%[11.4 µM],.,-5%[11.4 µM]
CC(=O)N1CC=CC1(C)C(=O)O (stereo not drawn),-1%,-3%,.,5%,11%,.
N[C@@H](CSS(=O)(=O)O)C(=O)O,2%,8%,.,-26%[25.6 µM],26%,-14%
COC(=O)CSc1ncnc2c1sc1nc(-c3ccco3)c3c(c12)CC(C)(C)OC3,.,.,>26,.,.,-1%[25.5 µM]
O=c1c(-c2ccc(F)c(F)c2)nc2cncnc2n1Cc1ccccc1,-26%,-23%,.,-3%,13µM*,0%[11.4 µM]
NCCC[C@@H](CC(=O)N[C@@H]1CCNC[C@H]1C(=O)N[C@H](CC(=O)N[C@@H](CCC(=O)O)CC(=O)O)Cc1ccccc1)NC(=O)C[C@H](CO)NC(=O)[C@@H]1CCCC[C@H]1N,5%,8%,.,.,-7%,.
CCCOc1ccc(C2c3c(oc4cc(C)c(C)cc4c3=O)C(=O)N2CCCN(C)C)cc1 (stereo not drawn),15%,10%,.,-7%,?,3%
Cc1ccc(-n2nnnc2SCC(=O)Nc2ccccc2N2CCCCC2)cc1C,?,3.2µM*,>57,-19%,12%,0%
COc1ccc(S(=O)(=O)N(C(C)=O)c2ccc3oc(=O)sc3c2)cc1,-12%,-29%,>57,5µM*,-1%,-4%
COc1ccc(C(c2nnnn2Cc2ccc(F)cc2)N2CCN(c3ccc(OC)cc3)CC2)cc1 (stereo not drawn),8%,-6%,>57,-11%,10µM*,0%
COC(=O)CC1C(C)(C)C(OC(C)=O)C2[C@H](OC(C)=O)[C@]34O[C@]2(O)[C@]1(C)C3CC[C@]1(C)C4=CC(=O)OC1c1ccoc1 (stereo partly drawn),.,.,.,-10%,.,.
O=C(C1CCN(S(=O)(=O)c2ccc(Br)s2)CC1)N1CCc2ccccc21,?,?,>57,-12%,55%,2%
O=C(O)c1ccc2cc(-c3ccc(O)c(C45CC6CC(CC(C6)C4)C5)c3)ccc2c1,1%,7%,.,?,.,.
COc1cccc(OCc2nnc(SC)n2C)c1,0%,8%,>57,14%,1%,-3%
NC(=O)c1ccsc1NC(=O)C1CCCN1S(=O)(=O)c1ccc(Cl)cc1 (stereo not drawn),-7%,-11%,i,-7%,-15%,-2%
